Experimental findings from article PMC4336329 (PLoS ONE, 2015) are described below.

About 14,000 (4.5%) of roughly 310,000 compounds showed an effect of 50% or more. Effects have a minus sign here. This excerpt belongs to a sample that is enriched for strong results.
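Further: peak tail current of the secondary pulse compared with the same well before compound.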

The assay deals with human ether-à-go-go-related gene (hERG) potassium channel (human, UniProt Q12809). As to the kind of experiment: primary screen, population patch clamp on CHO cells stably expressing hERG; higher = less effect of the substance.
human ether-à-go-go-related gene (hERG) potassium channel, sequence (Q12809 whole entry, looked up): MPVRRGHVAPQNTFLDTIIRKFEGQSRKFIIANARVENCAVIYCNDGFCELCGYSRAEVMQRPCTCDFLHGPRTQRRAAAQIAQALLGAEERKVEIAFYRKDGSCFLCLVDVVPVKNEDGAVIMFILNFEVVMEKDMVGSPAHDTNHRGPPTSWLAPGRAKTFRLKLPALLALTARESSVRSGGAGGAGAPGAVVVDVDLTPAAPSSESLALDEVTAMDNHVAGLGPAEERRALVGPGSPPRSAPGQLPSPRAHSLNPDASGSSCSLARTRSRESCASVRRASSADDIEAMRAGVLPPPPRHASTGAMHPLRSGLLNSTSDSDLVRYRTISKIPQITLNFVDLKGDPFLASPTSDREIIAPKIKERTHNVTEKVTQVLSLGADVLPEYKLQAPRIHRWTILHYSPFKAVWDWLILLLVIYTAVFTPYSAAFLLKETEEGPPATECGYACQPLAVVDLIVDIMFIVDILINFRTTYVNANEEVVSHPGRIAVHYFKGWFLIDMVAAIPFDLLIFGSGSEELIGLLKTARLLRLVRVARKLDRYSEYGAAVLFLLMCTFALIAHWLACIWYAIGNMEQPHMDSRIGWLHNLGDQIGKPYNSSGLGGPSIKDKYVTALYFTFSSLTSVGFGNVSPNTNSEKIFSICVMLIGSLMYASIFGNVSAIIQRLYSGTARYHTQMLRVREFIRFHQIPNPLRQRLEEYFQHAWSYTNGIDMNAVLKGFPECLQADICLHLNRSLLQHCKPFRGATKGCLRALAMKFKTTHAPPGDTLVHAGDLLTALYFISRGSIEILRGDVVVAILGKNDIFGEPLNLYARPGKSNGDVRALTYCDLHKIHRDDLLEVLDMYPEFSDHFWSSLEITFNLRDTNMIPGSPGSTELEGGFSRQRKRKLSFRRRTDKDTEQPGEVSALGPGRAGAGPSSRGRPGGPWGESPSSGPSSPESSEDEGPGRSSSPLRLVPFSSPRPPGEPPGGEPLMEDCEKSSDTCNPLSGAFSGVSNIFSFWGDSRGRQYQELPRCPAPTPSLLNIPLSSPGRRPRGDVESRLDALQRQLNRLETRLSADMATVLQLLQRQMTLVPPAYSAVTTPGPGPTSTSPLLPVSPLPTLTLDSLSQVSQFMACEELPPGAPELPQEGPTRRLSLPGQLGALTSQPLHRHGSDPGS
In the case of `O=C(NCCCn1ccnc1)c1cc(-c2ccc(Cl)cc2)nc2ccccc12`, the “hERG current change (%, negative = inhibition) at 10uM” value is listed as -68.8%.
With `CCc1nnc(NS(=O)(=O)c2ccc(N=Cc3c(C)[nH]n(-c4cccc(Cl)c4)c3=O)cc2)s1`, the “hERG current change (%, negative = inhibition) at 10uM” value is reported as 10.4%.
With `O=C1NC(=O)C(=Cc2cc([N+](=O)[O-])ccc2N2CCCCC2)C(=O)N1`, the “hERG current change (%, negative = inhibition) at 10uM” value is reported as 7.84%.
The figure for `CCC(CC)C(=O)Nc1ccc(Nc2ccccc2)cc1` is 8.32%; for `CCCn1c(SCC(=O)c2[nH]c(C)c(C(C)=O)c2C)n[nH]c1=O` it is -1.57%.
Turning to `c1ccc2c(C3=NNC(=NC4CC4)SC3)c[nH]c2c1`, the “hERG current change (%, negative = inhibition) at 10uM” value is given as -20.1%.
Turning to `Cc1ccc(S(=O)(=O)/N=C(/Nc2ccc(F)cc2F)c2ccccc2)cc1`, the “hERG current change (%, negative = inhibition) at 10uM” value worked out at 12.9%.
As to `CCOC(=O)c1ccc(-n2c(CN3CCN(CCO)CC3)nc3ccc([N+](=O)[O-])cc3c2=O)cc1`, the “hERG current change (%, negative = inhibition) at 10uM” value is recorded as -25.1%.
Next, `Cc1ccc(S(=O)(=O)N(C)CC(=O)N2CCN(Cc3ccccc3)CC2)cc1`: -24.6%; `Cc1ccc(C(=O)c2ccccc2C(=O)OCC(=O)NCCc2ccc(Cl)cc2Cl)cc1`: -9.96%.
Consider `CCCCCCN1C=CC(=C/C=C(\C#N)C(=O)OCC)C=C1`, for which the “hERG current change (%, negative = inhibition) at 10uM” value is on record as -4.32%.
Regarding `CCN1CCC(N2CCN(c3ccccc3OC)CC2)CC1`, the “hERG current change (%, negative = inhibition) at 10uM” value is reported as 11.7%.
As to `CCc1cccc(NC(=O)c2cnn(-c3ccccc3)c2C)c1`, the “hERG current change (%, negative = inhibition) at 10uM” value is given as -56%.
In the case of `Cn1nccc1C(=O)NC1CC(C)(C)Cc2c1cnn2-c1ccc(F)cc1` (centres unmarked), the “hERG current change (%, negative = inhibition) at 10uM” value is -61.4%.
For the compound `O=C(CSc1nc2[nH]ncc2c(=O)[nH]1)NCCc1ccccc1`, the “hERG current change (%, negative = inhibition) at 10uM” value is 26.9%.
`Cc1cccn2c(=O)c3cc(C(=O)NCCN4CCOCC4)c(=N)n(Cc4cccnc4)c3nc12`: the “hERG current change (%, negative = inhibition) at 10uM” value is on record as -18.4%.
Next, `O=C(CCNC(=O)c1ccc(Br)cc1)NCc1ccccc1F`: -13%; `C/C(=N\NS(=O)(=O)c1cccc([N+](=O)[O-])c1)c1cc2ccccc2o1`: -2.61%; `CCN(c1ccc(OC)cc1)S(=O)(=O)N1CCCC(C(=O)NCc2cccc(C)c2)C1` (centres unmarked): -26.5%.
Regarding `CCOC(=O)N1CCN(C(=O)c2ccc(C)c(S(=O)(=O)N3CCCCC3)c2)CC1`, the “hERG current change (%, negative = inhibition) at 10uM” value was -46%.
With `CCCc1nnc(NC(=O)CC(C)c2ccccc2)s1` (centres unmarked), the “hERG current change (%, negative = inhibition) at 10uM” value stood at 2.66%.
As to `OC1CCCN(CC(O)COC(c2ccccc2)c2ccccc2)C1` (centres unmarked), the “hERG current change (%, negative = inhibition) at 10uM” value was found to be -18%.
Turning to `CC(=O)Nc1ccc(S(=O)(=O)NCC(=O)OCC(=O)N2CCCc3ccccc32)cc1`, the “hERG current change (%, negative = inhibition) at 10uM” value is reported as 4.4%.
For `Cc1ccc(S(=O)(=O)N2CCOCC2)cc1NC(=O)CSc1nnc(C2CC2)n1C1CC1`, the “hERG current change (%, negative = inhibition) at 10uM” value is -7.36%.
Consider `CN(C)Cc1c(-c2ccc(Cl)cc2)nc2ccccn12`, for which the “hERG current change (%, negative = inhibition) at 10uM” value came to 0.0702%.
Next, `COc1ccc(-c2nc(CS(=O)CC(=O)NC3CCCCCC3)c(C)o2)cc1` (centres unmarked): 10.6%; `COc1cccc(C2(c3cccc(OC)c3)CC2C(=O)Nc2ccccc2Cl)c1` (centres unmarked): 14%; `Clc1ccc(C(CCN2CCCC2)Cc2ccccc2)cc1` (centres unmarked): -62.7%.
`Cc1cc(Br)ccc1NC(=O)CNC(=O)c1ccc(-n2cncn2)c([N+](=O)[O-])c1`: the “hERG current change (%, negative = inhibition) at 10uM” value was -59.9%.
Regarding `Cc1cccc(CCNC(=O)CCNS(=O)(=O)c2cc(Br)cnc2N)c1`, the “hERG current change (%, negative = inhibition) at 10uM” value was -5.7%.
`Cc1ccc(-c2nn3c(C)nnc3c3ccccc23)cc1S(=O)(=O)N1CCN(CCO)CC1`: the “hERG current change (%, negative = inhibition) at 10uM” value is listed as -74.5%.
As for `O=c1c2ccccc2nc(SCc2cc(F)cc3c2OCOC3)n1Cc1ccco1`, the “hERG current change (%, negative = inhibition) at 10uM” value is listed as -2.26%.
As for `CN(CC(=O)Nc1ccccc1Cl)C(=O)COC(=O)CNC(=O)c1ccc(Br)o1`, the “hERG current change (%, negative = inhibition) at 10uM” value is given as -61.4%.
In the case of `CC(C)(C)c1ccc(C(=O)NCc2cccnc2)cc1`, the “hERG current change (%, negative = inhibition) at 10uM” value was -2.42%.
As for `CC1CCCN(CCCNC(=O)C2CCCN(c3ncnc4c3nc3n4CCCCC3)C2)C1` (centres unmarked), the “hERG current change (%, negative = inhibition) at 10uM” value was -4.72%.
Consider `CS(=O)(=O)N1CCC(C(=O)c2cccc(Cl)c2)CC1`, for which the “hERG current change (%, negative = inhibition) at 10uM” value was -0.907%.
`O=C(Nc1nc2ccc(Cl)cc2s1)[C@@H]1CCCN1C(=O)c1cccs1`: the “hERG current change (%, negative = inhibition) at 10uM” value is reported as 3.87%.
With `Cn1nnnc1SCC(=O)N1c2ccccc2Sc2ccc(Cl)cc21`, the “hERG current change (%, negative = inhibition) at 10uM” value was -16.4%.
The figure for `OC(COc1ccccc1)Cn1cc(Br)cn1` (centres unmarked) is 0.0411%.
Consider `CC(=O)Nc1n[nH]c(-c2ccc(C)cc2)c1C`, for which the “hERG current change (%, negative = inhibition) at 10uM” value is on record as 4.49%.
Regarding `Clc1ccc(-c2csc(N3CCc4ccccc4C3)n2)cc1`, the “hERG current change (%, negative = inhibition) at 10uM” value turned out to be 14.3%.
On to `CCCS(=O)(=O)N1CCC(C(=O)N2CCC(Cc3ccccc3)CC2)CC1`, for which the “hERG current change (%, negative = inhibition) at 10uM” value is given as -63%.
For the compound `CCCCN(C)Cc1c(C)[nH]c2c(ccc3ccccc32)c1=O`, the “hERG current change (%, negative = inhibition) at 10uM” value is listed as -73.6%.
As for `CC1=C(C#N)C(NC(=O)C2CC2)(C(F)(F)F)C(=O)N1` (centres unmarked), the “hERG current change (%, negative = inhibition) at 10uM” value is reported as -2.06%.
Regarding `CCOC(=O)C1CCN(S(=O)(=O)c2ccc(C(=O)OC)cc2)CC1`, the “hERG current change (%, negative = inhibition) at 10uM” value was -1.7%.
For `CCOc1ccccc1NC(=O)Cn1c(=O)n(-c2ccccc2)c(=O)c2oc3ccccc3c21`, the “hERG current change (%, negative = inhibition) at 10uM” value was -16.4%.
The figure for `CN1c2ccccc2C(C)(C)C12C=Cc1cc(O)ccc1O2` (centres unmarked) is -5.61%; for `CCCCCCSc1cc(C)nc2ncnn12` it is -42.9%.
For the compound `Cc1nc(N2CCN(Cc3nc4ccccc4[nH]3)CC2)c2oc3ccccc3c2n1`, the “hERG current change (%, negative = inhibition) at 10uM” value is recorded as -52.1%.
In the case of `C/C(=C\c1ccccc1)C(=O)N1CCN(Cc2ccc3c(c2)OCO3)CC1`, the “hERG current change (%, negative = inhibition) at 10uM” value is recorded as -51.6%.
Take `CSc1sc(C)cc1/C=N/O`: the “hERG current change (%, negative = inhibition) at 10uM” value was 6.46%.
For `CCOC(=O)C1CCN(CC(=O)c2c(C)[nH]c3ccccc23)CC1`, the “hERG current change (%, negative = inhibition) at 10uM” value is reported as -39.7%.
As for `O=C(O)C1=CC2c3ccccc3C1c1ccccc12`, the “hERG current change (%, negative = inhibition) at 10uM” value is recorded as 17.4%.
Regarding `C[C@H](NC(=O)c1[nH]cnc1C(=O)Nc1ccc(CNC(=O)OC(C)(C)C)cc1)C(=O)OC(C)(C)C`, the “hERG current change (%, negative = inhibition) at 10uM” value was found to be 17.2%.
The figure for `COc1ccc(C(=O)/C=C/Nc2ccc(S(=O)(=O)Nc3cc(OC)nc(OC)n3)cc2)c(OC)c1` is 19.4%.
Take `O=C(Nc1c2c(nn1-c1ccccc1)CS(=O)(=O)C2)c1ccccc1Br`: the “hERG current change (%, negative = inhibition) at 10uM” value came out at -0.51%.
